Source: the supplement of paper PMC8728848
Shown is part of a subset that was picked to be rich in the strongest signals.

Columns and labels:
Test in all cases: glycan array binding signal (z-score within array); higher = stronger binding
Conditions in all cases: glycan notation: IUPAC condensed, linker removed
[1] = biological target: Fuc(a1-2)Gal(b1-3)GalNAc(b1-3)Gal(a1-4)Gal(b1-4)Glc
Summary of the method: (§1)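 The binding signal is a Z-score computed within each array. Data were drawn from 3228 arrays in the Consortium for Functional Glycomics database, restricted to those with a known protein sequence. Scores were averaged over arrays of the same protein sequence at different concentrations or buffers, and over linkers, and negative values can be taken as non-binding.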

[2] = biological target: Fuc(a1-2)Gal(b1-3)[Fuc(a1-4)]GlcNAc(b1-2)Man(a1-3)[Fuc(a1-2)Gal(b1-3)[Fuc(a1-4)]GlcNAc(b1-2)Man(a1-6)]Man(b1-4)GlcNAc(b1-4)[Fuc(a1-6)]GlcNAc(b1-4)[Fuc(a1-6)]GlcNAc
Summary of the method: as §1

[3] = biological target: Fuc(a1-2)Gal(b1-4)GlcNAc(b1-3)[Fuc(a1-3)[Gal(b1-4)]GlcNAc(b1-6)]Gal(b1-4)Glc
Summary of the method: as §1

[4] = biological target: Fuc(a1-2)Gal(b1-4)GlcNAc(b1-6)GalNAc
Summary of the method: as §1

[5] = biological target: Fuc(a1-2)Gal(b1-4)[Fuc(a1-3)]GlcNAc
Summary of the method: as §1

[6] = biological target: Fuc(a1-2)Gal(b1-4)[Fuc(a1-3)]GlcNAc(b1-3)Gal(b1-4)[Fuc(a1-3)]GlcNAc(b1-3)Gal(b1-4)[Fuc(a1-3)]GlcNAc
Summary of the method: as §1

[7] = biological target: Fuc(a1-2)[Gal(a1-3)]Gal(b1-3)GalNAc(b1-3)Gal(a1-4)Gal(b1-4)Glc
Summary of the method: as §1

[8] = biological target: Fuc(a1-2)[Gal(a1-3)]Gal(b1-3)GlcNAc(b1-2)Man(a1-3)[Fuc(a1-2)[Gal(a1-3)]Gal(b1-3)GlcNAc(b1-2)Man(a1-6)]Man(b1-4)GlcNAc(b1-4)GlcNAc
Summary of the method: as §1

[9] = biological target: Fuc(a1-2)[GalNAc(a1-3)]Gal(b1-4)Glc
Summary of the method: as §1

[10] = biological target: Fuc(a1-2)[GalNAc(a1-3)]Gal(b1-4)GlcNAc
Summary of the method: as §1

[11] = biological target: Fuc(a1-3)[Gal(b1-4)]GlcNAc(b1-3)Gal(b1-4)[Fuc(a1-3)]GlcNAc
Summary of the method: as §1

[12] = biological target: Fuc(a1-3)[Gal(b1-4)]GlcNAc(b1-4)Gal(b1-4)[Fuc(a1-3)]GlcNAc(b1-4)Gal(b1-4)[Fuc(a1-3)]GlcNAc
Summary of the method: as §1

[13] = biological target: Fuc(a1-3)[Gal(b1-4)]GlcNAc(b1-6)[Gal(b1-3)GlcNAc(b1-3)]Gal(b1-4)Glc
Summary of the method: as §1

[14] = biological target: Fuc(a1-3)[Gal(b1-4)]GlcNAc(b1-6)[Neu5Ac(a2-3)Gal(b1-3)]GalNAc
Summary of the method: as §1

[15] = biological target: Gal(a1-3)Gal(b1-3)GlcNAc(b1-2)Man
Summary of the method: as §1

[16] = biological target: Gal(a1-3)Gal(b1-3)GlcNAc(b1-3)GalNAc
Summary of the method: as §1

[17] = biological target: Gal(a1-3)Gal(b1-4)[Fuc(a1-3)]GlcNAc
Summary of the method: as §1

[18] = biological target: Gal(a1-4)Gal(b1-3)GlcNAc(b1-2)Man(a1-3)[Gal(a1-4)Gal(b1-3)GlcNAc(b1-2)Man(a1-6)]Man(b1-4)GlcNAc(b1-4)GlcNAc
Summary of the method: as §1

Gal(b1-2)Gal = biological target: Gal(b1-2)Gal
Summary of the method: as §1

[19] = biological target: Gal(b1-3)GlcNAc(b1-3)GalNAc
Summary of the method: as §1

[20] = biological target: Gal(b1-3)GlcNAc(b1-6)GalNAc
Summary of the method: as §1

[21] = biological target: Gal(b1-3)[Fuc(a1-4)]GlcNAc
Summary of the method: as §1

[22] = biological target: Gal(b1-3)[Neu5Ac(a2-6)]GlcNAc(b1-6)Gal(b1-4)Glc
Summary of the method: as §1

[23] = biological target: Gal(b1-4)GalNAc(a1-3)[Fuc(a1-2)]Gal(b1-4)GlcNAc
Summary of the method: as §1

[24] = biological target: Gal(b1-4)GlcNAc(b1-2)Man(a1-3)[GlcNAc(b1-2)Man(a1-6)]Man(b1-4)GlcNAc(b1-4)GlcNAc
Summary of the method: as §1

[25] = biological target: Gal(b1-4)GlcNAc(b1-2)Man(a1-6)[Man(a1-3)]Man(b1-4)GlcNAc(b1-4)GlcNAc
Summary of the method: as §1

[26] = biological target: Gal(b1-4)GlcNAc(b1-2)[Gal(b1-4)GlcNAc(b1-6)]Man(a1-6)[Gal(b1-4)GlcNAc(b1-2)Man(a1-3)]Man(b1-4)GlcNAc(b1-4)GlcNAc
Summary of the method: as §1

[27] = biological target: Gal(b1-4)GlcNAc(b1-3)Gal(b1-4)GlcNAc(b1-2)Man(a1-3)[Gal(b1-4)GlcNAc(b1-3)Gal(b1-4)GlcNAc(b1-2)Man(a1-6)]Man(b1-4)GlcNAc(b1-4)[Fuc(a1-6)]GlcNAc
Summary of the method: as §1

[28] = biological target: Gal(b1-4)GlcNAc(b1-3)Gal(b1-4)GlcNAc(b1-6)[Gal(b1-3)]GalNAc
Summary of the method: as §1

GalNAc(b1-3)GlcNAc = biological target: GalNAc(b1-3)GlcNAc
Summary of the method: as §1

GalNAc3S(b1-4)GlcNAc3S = biological target: GalNAc3S(b1-4)GlcNAc3S
Summary of the method: as §1

[29] = biological target: GlcNAc(b1-2)Gal(b1-3)GalNAc
Summary of the method: as §1

[30] = biological target: GlcNAc(b1-2)Man(a1-3)[GlcNAc(b1-2)Man(a1-6)]Man(b1-4)GlcNAc(b1-4)GlcNAc
Summary of the method: as §1

[31] = biological target: GlcNAc(b1-2)[GlcNAc(b1-4)]Man(a1-3)[GlcNAc(b1-2)Man(a1-6)]Man(b1-4)GlcNAc(b1-4)GlcNAc
Summary of the method: as §1

[32] = biological target: GlcNAc(b1-3)Gal(b1-4)GlcNAc
Summary of the method: as §1

[33] = biological target: GlcNAc(b1-3)Gal(b1-4)GlcNAc(b1-3)Gal(b1-4)GlcNAc(b1-2)Man(a1-3)[GlcNAc(b1-3)Gal(b1-4)GlcNAc(b1-3)Gal(b1-4)GlcNAc(b1-2)Man(a1-6)]Man(b1-4)GlcNAc(b1-4)GlcNAc
Summary of the method: as §1

[34] = biological target: GlcNAc(b1-3)Gal(b1-4)GlcNAc(b1-6)[GlcNAc(b1-3)Gal(b1-3)]GalNAc
Summary of the method: as §1

Kdn(a2-3)Gal(b1-3)GalNAc = biological target: Kdn(a2-3)Gal(b1-3)GalNAc
Summary of the method: as §1

Kdn(a2-3)Gal(b1-3)GlcNAc = biological target: Kdn(a2-3)Gal(b1-3)GlcNAc
Summary of the method: as §1

[35] = biological target: Man(a1-2)Man(a1-3)[Man(a1-6)]Man(a1-6)[Man(a1-2)Man(a1-3)]Man(b1-4)GlcNAc(b1-4)GlcNAc
Summary of the method: as §1

[36] = biological target: Man(a1-2)Man(a1-6)[Man(a1-3)]Man(a1-6)[Man(a1-2)Man(a1-2)Man(a1-3)]Man(b1-4)GlcNAc(b1-4)GlcNAc
Summary of the method: as §1

[37] = biological target: Man(a1-3)[Man(a1-6)]Man(a1-6)[Man(a1-2)Man(a1-3)]Man(b1-4)GlcNAc(b1-4)GlcNAc
Summary of the method: as §1

[38] = biological target: Man(a1-3)[Man(a1-6)]Man(a1-6)[Man(a1-3)]Man(b1-4)GlcNAc(b1-4)GlcNAc
Summary of the method: as §1

[39] = biological target: Man(a1-3)[Man(a1-6)]Man(b1-4)GlcNAc(b1-4)GlcNAc
Summary of the method: as §1

[40] = biological target: Man(a1-3)[Man(a1-6)]Man(b1-4)GlcNAc(b1-4)[Fuc(a1-6)]GlcNAc
Summary of the method: as §1

[41] = biological target: Neu5Ac(a2-3)Gal(b1-3)GlcNAc(b1-2)Man
Summary of the method: as §1

[42] = biological target: Neu5Ac(a2-3)Gal(b1-3)GlcNAc(b1-3)GalNAc
Summary of the method: as §1

[43] = biological target: Neu5Ac(a2-3)Gal(b1-3)GlcNAc(b1-4)Gal(b1-4)Glc
Summary of the method: as §1

[44] = biological target: Neu5Ac(a2-3)Gal(b1-4)GlcNAc(b1-3)Gal
Summary of the method: as §1

[45] = biological target: Neu5Ac(a2-3)Gal(b1-4)[Fuc(a1-3)]GlcNAc(b1-3)Gal
Summary of the method: as §1

[46] = biological target: Neu5Ac(a2-3)Gal(b1-4)[Fuc(a1-3)]GlcNAc(b1-3)GalNAc
Summary of the method: as §1

[47] = biological target: Neu5Ac(a2-3)[GalNAc(b1-4)]Gal(b1-4)GlcNAc
Summary of the method: as §1

Neu5Ac(a2-6)Gal(b1-4)Glc = biological target: Neu5Ac(a2-6)Gal(b1-4)Glc
Summary of the method: as §1

[48] = biological target: Neu5Ac(a2-6)Gal(b1-4)GlcNAc(b1-2)Man(a1-6)[Man(a1-3)]Man(b1-4)GlcNAc(b1-4)GlcNAc
Summary of the method: as §1

[49] = biological target: Neu5Ac(a2-8)Neu5Ac(a2-3)Gal(b1-3)GalNAc(b1-4)[Neu5Ac(a2-3)]Gal(b1-4)Glc
Summary of the method: as §1

B1: OrysaEULS2 (Oryza sativa) (protein)
chain: MVYCRANPNYAMTARNGAVVLAPANPKDEYQHWIKDMRWSTSIKDEEGYPAFALVNKATGQAIKHSLGQSHPVRLVPYNPEVMDESVLWTESRDVGNGFRCIRMVNNIYLNFDAFHGDKYHGGVRDGTDIVLWKWCEGDNQRWKIQPYYILEQKLISEEDLNSAVDHHHHHH
- glycan array binding signal (z-score) [1]: -0.184
- glycan array binding signal (z-score) [2]: -0.187
- glycan array binding signal (z-score) [3]: -0.276
- glycan array binding signal (z-score) [4]: -0.163
- glycan array binding signal (z-score) [5]: -0.191
- glycan array binding signal (z-score) [6]: -0.194
- glycan array binding signal (z-score) [7]: -0.248
- glycan array binding signal (z-score) [8]: -0.081
- glycan array binding signal (z-score) [9]: -0.205
- glycan array binding signal (z-score) [10]: -0.2
- glycan array binding signal (z-score) [11]: -0.27
- glycan array binding signal (z-score) [12]: -0.163
- glycan array binding signal (z-score) [13]: -0.183
- glycan array binding signal (z-score) [14]: -0.16
- glycan array binding signal (z-score) [15]: -0.28
- glycan array binding signal (z-score) [16]: -0.176
- glycan array binding signal (z-score) [17]: -0.216
- glycan array binding signal (z-score) [18]: 2.38
- glycan array binding signal (z-score) (Gal(b1-2)Gal): -0.142
- glycan array binding signal (z-score) [19]: -0.179
- glycan array binding signal (z-score) [20]: -0.218
- glycan array binding signal (z-score) [21]: -0.191
- glycan array binding signal (z-score) [22]: -0.179
- glycan array binding signal (z-score) [23]: -0.199
- glycan array binding signal (z-score) [24]: 1.37
- glycan array binding signal (z-score) [25]: 5.65
- glycan array binding signal (z-score) [26]: 1.53
- glycan array binding signal (z-score) [27]: 0.18
- glycan array binding signal (z-score) [28]: -0.172
- glycan array binding signal (z-score) (GalNAc(b1-3)GlcNAc): -0.242
- glycan array binding signal (z-score) (GalNAc3S(b1-4)GlcNAc3S): -0.189
- glycan array binding signal (z-score) [29]: -0.206
- glycan array binding signal (z-score) [30]: 3.13
- glycan array binding signal (z-score) [31]: -0.179
- glycan array binding signal (z-score) [32]: -0.186
- glycan array binding signal (z-score) [33]: 0.555
- glycan array binding signal (z-score) [34]: -0.224
- glycan array binding signal (z-score) (Kdn(a2-3)Gal(b1-3)GalNAc): -0.167
- glycan array binding signal (z-score) (Kdn(a2-3)Gal(b1-3)GlcNAc): -0.204
- glycan array binding signal (z-score) [35]: 1.35
- glycan array binding signal (z-score) [36]: 1.51
- glycan array binding signal (z-score) [37]: 4.8
- glycan array binding signal (z-score) [38]: 4.45
- glycan array binding signal (z-score) [39]: 12.5
- glycan array binding signal (z-score) [40]: 1.44
- glycan array binding signal (z-score) [41]: -0.31
- glycan array binding signal (z-score) [42]: -0.195
- glycan array binding signal (z-score) [43]: -0.24
- glycan array binding signal (z-score) [44]: -0.196
- glycan array binding signal (z-score) [45]: -0.179
- glycan array binding signal (z-score) [46]: -0.145
- glycan array binding signal (z-score) [47]: -0.207
- glycan array binding signal (z-score) (Neu5Ac(a2-6)Gal(b1-4)Glc): -0.21
- glycan array binding signal (z-score) [48]: 3.61
- glycan array binding signal (z-score) [49]: -0.153
